High-throughput results from PubChem.
In the library only some 2.2% were active in any assay of this set; here they are far more common.
PLCb3 inh: PLC-beta3 (human) inhibition, primary screen; Q01970; Purified PLC-beta3, fluorogenic substrate, fluorescence; inhibition, % at 12.2 µM; 370,000 compounds, 0.18% hits; in the data active means inhibition above about 11%
GC-B act: GC-B (human) receptor activation; P20594; HEK293-GC-B cells, CNP EC30, cGMP TR-FRET; 0% at EC30 CNP, 100% saturating CNP; activation, % at 10 µM; 370,000 compounds, 0.11% hits; AID 1920062;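 active means activation at 10 µM reaching about 35% in either raw or pattern-adjusted values, limit read from the data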
NPR1 activator: GC-A (human) enzyme activation; HEK293 GC-A cells, cGMP TR-FRET, EC30 ANP; 0% at EC30 ANP, 100% saturating ANP; 370,000 compounds, 0.14% hits; P16066; activation, % at 10 µM; in the data active means activation above about 40%
PLC-gamma1 inh: blocks human PLC-gamma1 enzyme activity; P19174; purified PLC-gamma1, fluorogenic substrate, fluorescence; inhibition, % at 12.2 µM; 370,000 compounds, 0.84% hits; AID 720700; in the data active means inhibition above about 9.5%
PfM18AAP inh-1: blocks P. falciparum M18 aspartyl aminopeptidase. AID 1822. inhibition, % at 7.35 µM. recombinant PfM18AAP, H-Glu-NHMec fluorogenic cleavage. 290,000 compounds, 1.2% hits;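 active means inhibition above the campaign mean inhibition over all tested compounds plus 3 SD, cut at about 28% in these data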
Rce1 inhib: inhibitors of yeast Ras-converting enzyme; Q03530; calls only; 290,000 compounds, 0.27% hits; yeast membranes, quenched prenylated peptide cleavage fluorescence;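 active means fall in fluorescence gain of 50% or more versus controls, with final raw signal at or below 3038400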
Target sequence (Q03530 whole entry, looked up): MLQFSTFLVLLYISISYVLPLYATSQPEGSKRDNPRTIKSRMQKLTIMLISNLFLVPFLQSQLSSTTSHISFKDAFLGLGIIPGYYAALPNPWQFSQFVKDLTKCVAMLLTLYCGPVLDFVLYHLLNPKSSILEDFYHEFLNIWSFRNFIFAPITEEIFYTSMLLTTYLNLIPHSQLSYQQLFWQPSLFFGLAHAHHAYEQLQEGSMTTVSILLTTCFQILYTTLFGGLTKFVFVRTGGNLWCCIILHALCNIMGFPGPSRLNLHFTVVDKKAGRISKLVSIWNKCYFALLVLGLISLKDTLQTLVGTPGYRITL
PfM18AAP inh-2: PfM18AAP inhibition, confirmation; shares compounds with PfM18AAP inh-1; recombinant PfM18AAP, H-Glu-NHMec fluorogenic cleavage; inhibition, % at 7.35 µM; 2,400 compounds, 28% hits; AID 2170;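 active means mean inhibition over replicate wells above the hit cutoff set for the earlier primary screen, cut at about 29% in these data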
CTSL1 counter: counter-screen for PFM18AAP inhibitors: confirmation of human cathepsin L inhibitors | 2,400 tested, under 10 active | purified cathepsin L1, Z-Leu-Arg-MCA fluorescence | inhibition, % at 5.96 µM | shares compounds with PfM18AAP inh-1;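 active means average inhibition across replicates above the hit cutoff set in the earlier primary screen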
Target sequence (P07711 whole entry, looked up): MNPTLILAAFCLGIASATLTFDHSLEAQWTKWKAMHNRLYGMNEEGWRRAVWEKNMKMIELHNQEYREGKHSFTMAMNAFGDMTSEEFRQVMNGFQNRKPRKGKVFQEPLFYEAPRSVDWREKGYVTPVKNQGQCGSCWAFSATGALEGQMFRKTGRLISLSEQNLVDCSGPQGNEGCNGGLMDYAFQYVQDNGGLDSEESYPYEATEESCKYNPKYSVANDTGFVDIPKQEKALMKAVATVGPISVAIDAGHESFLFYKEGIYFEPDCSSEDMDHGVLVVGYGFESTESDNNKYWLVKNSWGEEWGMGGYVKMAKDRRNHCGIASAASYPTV
Numbers stand for hits; – = inactive; · = not tested or not shown; + = active, no number.

SMILES	PLCb3 inh	GC-B act	NPR1 activator	PLC-gamma1 inh	PfM18AAP inh-1	Rce1 inhib	PfM18AAP inh-2	CTSL1 counter
C=CCc1c(C)nc(-c2ccccc2)nc1N/N=C(\C)c1ccccc1	–	–	–	–	37	–	–	–
COc1cccc2cc(/C(=N/O)c3ccc(Br)cc3)oc12	–	–	–	–	–	–	·	·
COC(=O)[C@]12C[C@H](CC(=O)N3CCSCC3)C(=O)N(CCc3ccc(OC)c(OC)c3)C1=C[C@H](C(C)(C)C)O[C@@H]2C	–	–	–	–	·	·	·	·
CCOCCCn1c(=O)c2ccccc2n2c(=S)[nH]nc12	–	–	–	–	46	–	–	–
Cc1cccc(C(=O)NNC(=O)c2ccco2)c1O	–	–	–	–	32	–	–	–
CCCCCCCCNC(=O)C1CSCCS(=O)(=O)N1Cc1ccc(F)cc1 (stereo not given)	–	–	–	–	·	·	·	·
C[C@@H]1CCCN1c1ccc2c(c1)O[C@H]1CCN(C1)S2(=O)=O	–	–	–	–	·	·	·	·
Nc1nncn1C(=O)c1cccs1	–	–	–	–	40	·	49	–
O=C(Cn1nnc(-c2ccncc2)n1)Nc1ccc(F)cc1F	–	–	–	–	·	·	·	·
C[C@H]1[C@@H](NC(=O)c2cccc(C(F)(F)F)c2)CC[C@@]23CCCN2C(=O)CCC[C@@H]13	–	–	–	–	·	·	·	·
CC1(C)Cc2c(sc3ncn4c(=S)[nH]nc4c23)CO1	–	–	–	–	43	–	30	–
CC(=O)Oc1cc(O)c2c(c1)OC(c1ccc(OC(C)=O)c(OC(C)=O)c1)C(OC(C)=O)C2=O (stereo not given)	–	–	–	–	54	–	31	–
O=[N+]([O-])c1ccc(C2CC(c3ccccc3)=Nc3ccccc3S2)cc1 (stereo not given)	–	–	–	–	32	–	·	·
COc1ccc(OC)c(CN2CCN(C(=O)c3cc4ccccc4cc3O)CC2)c1	–	–	–	–	–	–	·	·
O=C(Nn1cnnc1)c1cc2cc(Br)ccc2oc1=O	–	–	–	–	33.7	–	–	–
CCNC(=O)c1cccc(S(=O)(=O)N2CCCCCC2)c1	–	–	–	–	36.2	–	–	–
COC(=O)[C@]12C[C@H](CC(=O)N3CCCC3)C(=O)N(CCc3ccc(OC)c(OC)c3)C1=C[C@H](C(C)C)O[C@@H]2C1CC1	–	–	–	–	·	·	·	·
CN(CCc1ccccc1)C(=O)c1cc2ccccn2n1	–	–	–	–	·	·	·	·
O=S(=O)(Nc1ccc(Cl)nn1)c1ccccc1	–	–	–	–	–	–	·	·
COC(=O)c1ccc(C2/C(=C(/O)c3ccc(OC)cc3)C(=O)C(=O)N2CC2CCCO2)cc1 (stereo not given)	–	–	–	–	–	–	·	·
O=C(/C=C(\c1ccc(Cl)cc1)n1cncn1)c1ccc(Cl)cc1	·	·	·	·	72.9	–	–	–
O=C(NCc1ccccc1Cl)O[C@H]1CC[C@@]23CCCN2C(=O)CCC[C@H]3C1	–	–	–	–	·	·	·	·
COCCNC(=O)Cn1nc(-c2ccccc2)c2ccccc2c1=O	–	–	–	–	–	–	·	·
CCC(=O)Nc1nc2ccc(NC(=O)COc3ccccc3)cc2s1	–	–	–	–	43.4	–	–	–
CC1=CC(C)(C)N(C(=O)CSc2ncn[nH]2)c2ccccc21	–	–	–	–	54.4	–	–	–
SMILES	PLCb3 inh	GC-B act	NPR1 activator	PLC-gamma1 inh	PfM18AAP inh-1	Rce1 inhib	PfM18AAP inh-2	CTSL1 counter
Cc1cc(O)c2/c(=N\N)c(-c3csc(C)n3)coc2c1	–	–	–	–	70.5	–	48.5	–
O=c1[nH]c(/C=C\c2ccc(O)c(O)c2)nc(O)c1[N+](=O)[O-]	–	–	–	–	77.9	–	75.8	–
Cc1ccc(Cn2cc(CN3CC(N4CCCCC4)CS3(=O)=O)nn2)cc1 (stereo not given)	–	–	–	–	·	·	·	·
CN(C)c1cccc(/C=C2\CC3(OC(=O)c4cccc(F)c4)CCCN2C3)c1 (stereo not given)	–	–	–	–	·	·	·	·
COc1ccccc1NC(=O)CSc1nnnn1-c1ccccc1F	–	–	–	–	–	–	·	·
CC(C)CN1C(=O)C[C@]2(C(=O)N(C)c3ccc(NC(=O)C(C)(C)C)cc32)C1c1ccccc1 (stereo not given in full)	–	–	–	–	·	·	·	·
Cc1ccc(S(=O)(=O)N/N=C/c2ccc(O)c(O)c2)cc1[N+](=O)[O-]	–	–	–	–	54	–	45	–
COc1cc(/C=C/C(=O)O)ccc1O	–	–	–	–	·	–	·	·
CC(CNS(=O)(=O)c1ccc2c(c1)CC(=O)N2C)c1ccccc1 (stereo not given)	–	–	–	–	–	–	·	·
O=c1cc(CN2CCN(c3ccccc3O)CC2)nc2sccn12	–	–	–	–	35.0	–	–	–
CCOc1ccc2[nH]c(=O)c(CN(Cc3cccs3)Cc3nnnn3C(C)(C)C)cc2c1	–	–	–	–	–	–	·	·
COc1ccc(/C=N/Nc2ccc([N+](=O)[O-])cc2)cc1O	–	–	–	–	48.0	–	–	–
Cc1cccc(-c2oc3ccccc3c2-c2ccc3c(c2)OCO3)c1	–	–	–	–	–	+	·	·
C[C@@H]1[C@H](c2ccccc2)OC(O)([C@H](Cc2ccccc2)NC(=O)OC(C)(C)C)CN1C (stereo not given in full)	–	–	–	–	·	·	·	·
C[C@H]1[C@@H](OC(=O)Nc2ccccc2F)CC[C@@]23CCCN2C(=O)CCC[C@@H]13	–	–	–	–	·	·	·	·
Cc1ccc(-c2n[nH]c(=S)n2-c2ccccc2)cc1	–	–	–	–	–	–	·	·
COCCCNC(=O)c1ccc(CS(=O)(=O)Cc2cccc(C)c2)o1	–	–	–	–	–	–	·	·
CCCn1c(-c2ccc(F)cc2)n[nH]c1=S	–	–	–	–	35.5	–	–	–
O=c1c2ccccc2c(/C=N/n2cnnc2)c(O)n1-c1ccccc1F	–	–	–	–	·	–	·	·
Cc1ccc(/C=C/C(=O)O)cc1S(=O)(=O)NCC1CCCO1 (stereo not given)	–	–	–	–	–	–	·	·
CCOC(=O)c1c(N)sc(C(=O)Nc2ccccc2F)c1C	–	–	–	–	37.0	–	–	–
CCCC(=O)N1CCC[C@]2(CC[C@@H](CCC#N)O2)C1	–	–	–	–	·	·	·	·
C=C(C)CNC(=S)N/N=C/c1ccc(NC(C)=O)cc1	–	–	–	–	–	–	·	·
Cc1ccc(C)c(C(=O)n2cnnc2N)c1	–	–	–	–	35	·	51	–
Cc1cccc(N/N=C/c2ccc(O)c(O)c2O)c1	–	–	–	–	36	–	–	–
COc1cc(/C=C2\CC/C(=C\c3cc(OC)c(O)c(OC)c3)C2=O)cc(OC)c1O	–	–	–	–	51	·	48	–
COc1cccc(OC)c1C(=O)Nc1nc2cc3c(cc2s1)OCO3	–	–	–	–	–	–	·	·
CC(C)N1CCc2c(sc(NC(=O)C(F)(F)F)c2-c2nc3ccccc3s2)C1	–	–	–	–	·	·	·	·
